Hits are enriched below; roughly 1.3% of the tested compounds scored in any of these assays.
Anesthetic bind: candidate novel general anesthetic via apoferritin binding; P02791; apoferritin/1-aminoanthracene competitive binding, fluorescence; hit rate 0.074% among 350,000; AID 485281; Potency, µM (series often up to 77.5 µM), usual class: inhibitors; also: nearly all actives have a fitted effect of over 20% in size
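Horse-spleen apoferritin (10 uM) was mixed with 50% saturated 1-aminoanthracene in PBS, exposed to compounds for 10 min at room temperature, and read for fluorescence (ex 380 nm, em 535 nm). Competitive displacement was fitted with a four-parameter Hill equation.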
TrxR1 substrate: is turned over as a substrate by rat TrxR1. O89049. AID 588456. purified TrxR1 substrate turnover, NADPH consumption readout. Potency, µM (highest dose often 114 µM). hit rate 0.01% among 390,000; also: nearly all actives have a fitted effect of over 50% in size
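Rat TrxR1, dispensed at 90 nM, was prereduced with 400 uM NADPH (final) for 5 min at ~22 deg C, then incubated with compound 15 min before 400 uM selenite. A first-read NADPH fluorescence drop versus no-compound background flagged substrates.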
GALK inhibitor: galactokinase (human) inhibition | AID 1868 | Potency, µM (series often up to 57.5 µM), usual class: inhibitors | Purified GALK, Kinase-Glo residual ATP luminescence | hit rate 0.007% among 270,000
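Kinase-Glo Plus luminescence measured ATP left after a 1 h room-temperature reaction. The reaction used 5 nM GALK, 100 uM galactose and 35 uM ATP at pH 8.0 (20 mM HEPES, 5 mM MgCl2, 60 mM NaCl, 1 mM DTT, 0.01% BSA).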
TrxR1 inh: blocks rat thioredoxin reductase 1 | Potency, µM (doses to about 114 µM), hits mostly inhibitors | hit rate 1% among 390,000 | recombinant rTrxR1, NADPH fluorescence consumption, selenite substrate; also: nearly all actives have a fitted effect of over 65% in size
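Rat TrxR1 (90 nM in the dispensed reagent) was pre-reduced with 400 uM NADPH for 5 min at room temperature, then incubated with compound for 15 min. After 400 uM selenite was added, NADPH fluorescence (Ex 340/Em 450 nm) was followed for 8 min.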
PKM2 act: increases activity of human pyruvate kinase M2. P14618. Potency, µM (top dose mostly 57.5 µM), most hits filed as activators. AID 1631. hit rate 0.34% among 260,000. purified PKM2, Kinase-Glo ATP luminescence, activation; response scale: 0% is enzyme alone, no compound; also: nearly all actives have a fitted effect of over 55% in size
Target sequence (P14618 whole entry, looked up): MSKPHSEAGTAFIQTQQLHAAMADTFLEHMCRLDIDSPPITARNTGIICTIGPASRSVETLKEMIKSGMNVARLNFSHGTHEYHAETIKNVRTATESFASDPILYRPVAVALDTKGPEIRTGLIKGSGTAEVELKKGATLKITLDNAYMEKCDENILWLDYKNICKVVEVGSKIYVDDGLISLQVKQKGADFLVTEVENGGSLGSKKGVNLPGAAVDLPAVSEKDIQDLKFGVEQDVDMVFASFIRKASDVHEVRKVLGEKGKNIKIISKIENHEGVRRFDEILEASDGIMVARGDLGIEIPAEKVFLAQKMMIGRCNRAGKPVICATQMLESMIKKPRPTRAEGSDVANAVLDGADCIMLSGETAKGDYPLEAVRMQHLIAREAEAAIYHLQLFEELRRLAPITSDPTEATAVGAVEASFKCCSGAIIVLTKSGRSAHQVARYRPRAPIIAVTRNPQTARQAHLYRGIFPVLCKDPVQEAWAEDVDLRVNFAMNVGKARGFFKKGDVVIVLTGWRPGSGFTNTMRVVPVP
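Kinase-Glo luminescence reports ATP generated from ADP (0.1 mM) and PEP (0.5 mM) by purified hPK-M2 after 1 h at room temperature, pH 7.2 imidazole buffer; intermediate enzyme activity allows detecting inhibitors and activators.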
mIDH1 inhibitor: human IDH1 R132H inhibition. O75874. Potency, µM (series often up to 76.6 µM), hits mostly inhibitors. hit rate 0.093% among 390,000. IDH1-R132H enzyme, NADPH consumption, diaphorase/resazurin fluorescence. AID 602179; also: nearly all actives have a fitted effect of over 65% in size
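IDH1-R132H (0.5 ug/mL dispensed) in pH 7.5 Tris buffer was preincubated 30 min with compound, then given a substrate mix of 0.016 mM NADPH and 2 mM alpha-KG for 80 min at room temperature; remaining NADPH was read by diaphorase/resazurin fluorescence.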
Resorufin autofl: counter-screen for mutant IDH1 inhibitors: fluorescence interference | shares compounds with mIDH1 inhibitor | Resorufin detection reagent fluorescence interference, cell-free | inhibition of signal, % at 51.2 µM | 750 tested, under 10 active | AID 623980
WT IDH1 inh: inhibits human wild-type IDH1, mutant selectivity check; hit rate 9% among 750; Potency, µM (highest dose often 115 µM), hits mostly inhibitors; AID 623995; shares compounds with mIDH1 inhibitor; WT IDH1 enzyme, NADPH diaphorase/resazurin fluorescence; also: nearly all actives have a fitted effect of over 55% in size
IDH1 R132H conf: inhibits human mutant IDH1 enzyme in cherrypick confirmation; shares compounds with mIDH1 inhibitor; IDH1 R132H enzyme, NADPH diaphorase/resazurin fluorescence; Potency, µM (titrated, usually from 76.6 µM), actives largely listed as inhibitors; hit rate 83% among 750; AID 624002; also: nearly all actives have a fitted effect of over 50% in size
Each line names hits and unclear results; the compound was inactive in the other large screens (follow-up assays come after a bar, where shown). Calls follow the shape of the dose curve; as a rule, active = well fitted curve in the direction sought with a large enough effect; inconclusive = small, poorly fitted or top-dose-only effect, or another doubt; inactive = no such curve, though single readings can be large; an effect the other way counts as inactive or inconclusive.

COc1cccc(C2c3c(-c4cc(Cl)c(C)cc4O)n[nH]c3C(=O)N2Cc2cccnc2)c1 (configuration not stated)	Anesthetic bind inconclusive, mIDH1 inhibitor inconclusive | Resorufin autofl inactive | WT IDH1 inh inactive | IDH1 R132H conf 16µM
Cc1ccc2c(CC(=O)Nc3ccc(S(=O)(=O)N4CCCCC4)cc3)coc2c1C	none (no result: GALK inhibitor, PKM2 act)
Cc1ccccc1N=C1c2cc([N+](=O)[O-])ccc2-c2ncccc21	mIDH1 inhibitor inconclusive | Resorufin autofl inactive | WT IDH1 inh inactive | IDH1 R132H conf 22µM
O=C(c1cc(-c2ccc(Br)cc2)n[nH]1)N1CCN(S(=O)(=O)c2ccc(Br)s2)CC1	none (no result: GALK inhibitor, PKM2 act)
Cc1ccc(C2c3c(-c4ccccc4O)n[nH]c3C(=O)N2Cc2ccncc2)cc1 (configuration not stated)	mIDH1 inhibitor inconclusive | Resorufin autofl inactive | WT IDH1 inh inactive | IDH1 R132H conf 35µM
CC(=O)Nc1ccc(/C=C/c2nc3ccccc3s2)cc1	none (no result: Anesthetic bind, GALK inhibitor, PKM2 act, mIDH1 inhibitor)
COc1ccc(-c2cn3c(n2)sc2cc(C(=O)Nc4cccc(SC)c4)ccc23)cc1	none (no result: GALK inhibitor, PKM2 act)
O=C(CN(CCc1ccccc1)C(=O)CNS(=O)(=O)c1ccccc1)NCc1ccco1	none
Cc1ccc(C(=O)NCCn2c(N)c(C#N)c3nc4ccccc4nc32)cc1	PKM2 act inconclusive (no result: GALK inhibitor)
COc1cc(C)c2ccccc2n1	none (no result: Anesthetic bind, GALK inhibitor, PKM2 act, mIDH1 inhibitor)
Cc1ccc(-c2n[nH]c3c2C(c2ccccc2)N(c2ccc(C(=O)O)cc2)C3=O)cc1 (configuration not stated)	mIDH1 inhibitor 52µM | Resorufin autofl inactive | WT IDH1 inh inactive | IDH1 R132H conf 28µM
O=C1C(Nc2ccccc2)=C(N2CCCCC2)C(=O)c2ccccc21	Anesthetic bind inconclusive, TrxR1 inh inconclusive
O=C(Cc1ccc(OCCc2ccccc2)cc1)NO	none (no result: Anesthetic bind, GALK inhibitor, PKM2 act, mIDH1 inhibitor)
O=C1c2[nH]nc(-c3ccccc3O)c2C(c2cccc(Br)c2)N1Cc1ccncc1 (configuration not stated)	mIDH1 inhibitor inconclusive (no result: GALK inhibitor, PKM2 act) | Resorufin autofl inactive | WT IDH1 inh inactive | IDH1 R132H conf 25µM
O=C1c2[nH]nc(-c3ccccc3O)c2C(c2cccc(Cl)c2)N1Cc1cccnc1 (configuration not stated)	Anesthetic bind inconclusive, mIDH1 inhibitor inconclusive (no result: GALK inhibitor, PKM2 act) | Resorufin autofl inactive | WT IDH1 inh inactive | IDH1 R132H conf 28µM
Cc1cccc(CN2Cc3cccc4c3[C@H](C=CC4)CC2=O)c1	none (no result: Anesthetic bind, GALK inhibitor, PKM2 act, mIDH1 inhibitor)
O=C(COC(=O)c1cc(Cl)ccc1[N+](=O)[O-])NC1CC1	none (no result: Anesthetic bind, GALK inhibitor, PKM2 act)
CCOC(=O)c1ccc(N2C(=O)c3n[nH]c(-c4ccco4)c3C2c2ccc(OC)cc2OC)cc1 (configuration not stated)	mIDH1 inhibitor inconclusive (no result: GALK inhibitor, PKM2 act) | Resorufin autofl inactive | WT IDH1 inh inactive | IDH1 R132H conf inconclusive
CCc1ccccc1N1C(=O)N(Cc2ccccc2C)c2ccccc2S1(=O)=O	none (no result: GALK inhibitor, PKM2 act)

Compound activity: PubChem BioAssay, National Center for Advancing Translational Sciences (NCATS)
